The source of these data is publication PMC7862700, “An all-to-all approach to the identification of sequence-specific readers for epigenetic DNA modifications on cytosine”.

Common to all, as to test: DAPPL (digital affinity profiling via proximity ligation, sequencing); 10 mM Tris-HCl pH 7.5, 50 mM NaCl, 1 mM DTT, 4% glycerol, room temperature, 30 min; GST-TFs on glutathione beads, 16-mer random dsDNA library, 0.1% formaldehyde crosslink after washing; high values mean tight binding
Common to all, as to conditions: protein: recombinant; tags: N-terminal GST; dsDNA, one strand shown

One assay has as its target T1, ELK1 (Homo sapiens, UniProt P19419 1-428).
T1 sequence: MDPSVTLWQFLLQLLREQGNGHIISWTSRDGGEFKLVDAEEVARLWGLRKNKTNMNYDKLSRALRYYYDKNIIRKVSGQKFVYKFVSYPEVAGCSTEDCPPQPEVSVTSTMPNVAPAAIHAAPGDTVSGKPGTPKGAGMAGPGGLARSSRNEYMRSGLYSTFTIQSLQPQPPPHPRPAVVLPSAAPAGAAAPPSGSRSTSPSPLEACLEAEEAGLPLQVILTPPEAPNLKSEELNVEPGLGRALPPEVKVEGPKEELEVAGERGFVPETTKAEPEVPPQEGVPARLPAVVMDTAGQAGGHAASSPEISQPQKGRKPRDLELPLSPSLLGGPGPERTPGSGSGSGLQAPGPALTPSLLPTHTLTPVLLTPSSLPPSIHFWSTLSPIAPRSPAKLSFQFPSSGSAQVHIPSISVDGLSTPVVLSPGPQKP
In a few lines:
(§1)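 GST fusions of human transcription factors were expressed in yeast and captured with glutathione beads. Once given DNA barcodes and pooled alongside a tag-only sample, they were incubated for 30 min at room temperature with 200 nmole of a random double-stranded 16-mer DNA library in Tris/NaCl/DTT/glycerol buffer, then washed, crosslinked (0.1% formaldehyde), proximity-ligated, PCR-amplified and sequenced on an Illumina NextSeq500. The binding signal of each hexamer is its read frequency for a factor divided by its frequency for the tag-only sample.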

In another assay the target is T2, GABPA (Homo sapiens, UniProt Q06546 1-454).
T2 sequence: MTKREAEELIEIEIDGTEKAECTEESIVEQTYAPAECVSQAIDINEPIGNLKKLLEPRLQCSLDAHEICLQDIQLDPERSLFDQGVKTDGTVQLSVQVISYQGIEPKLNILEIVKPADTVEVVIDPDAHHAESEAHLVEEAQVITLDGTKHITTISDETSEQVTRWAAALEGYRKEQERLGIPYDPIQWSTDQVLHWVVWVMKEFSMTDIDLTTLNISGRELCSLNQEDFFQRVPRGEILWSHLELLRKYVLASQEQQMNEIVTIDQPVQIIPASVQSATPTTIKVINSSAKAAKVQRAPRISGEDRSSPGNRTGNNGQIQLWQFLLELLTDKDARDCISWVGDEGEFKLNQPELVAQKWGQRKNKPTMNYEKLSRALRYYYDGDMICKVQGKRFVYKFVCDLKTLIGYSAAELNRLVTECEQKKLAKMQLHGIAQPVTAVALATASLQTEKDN
In a few lines: as §1

A further assay addresses T3, ERG (Homo sapiens, UniProt P11308 1-479).
T3 sequence: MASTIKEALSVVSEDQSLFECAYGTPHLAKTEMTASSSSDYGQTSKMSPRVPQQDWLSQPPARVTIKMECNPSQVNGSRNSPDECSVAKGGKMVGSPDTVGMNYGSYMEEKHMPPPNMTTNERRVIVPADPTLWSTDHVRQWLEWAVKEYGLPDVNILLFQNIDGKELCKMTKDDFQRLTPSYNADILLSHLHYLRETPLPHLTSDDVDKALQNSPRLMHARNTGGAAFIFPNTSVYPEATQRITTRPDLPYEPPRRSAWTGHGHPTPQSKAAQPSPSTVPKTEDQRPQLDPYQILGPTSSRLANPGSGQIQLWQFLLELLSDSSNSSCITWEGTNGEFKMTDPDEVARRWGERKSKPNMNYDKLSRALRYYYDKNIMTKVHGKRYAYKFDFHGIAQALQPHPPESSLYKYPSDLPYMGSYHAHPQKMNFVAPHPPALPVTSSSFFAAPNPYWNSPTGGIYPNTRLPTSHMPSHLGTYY
In a few lines:
as §1

Another assay deals with ELF1 (Homo sapiens, UniProt P32519 1-619). In short, it runs like this: as §1
Another assay concerns the target T4, EHF (Homo sapiens, UniProt Q9NZC4 1-300).
T4 sequence: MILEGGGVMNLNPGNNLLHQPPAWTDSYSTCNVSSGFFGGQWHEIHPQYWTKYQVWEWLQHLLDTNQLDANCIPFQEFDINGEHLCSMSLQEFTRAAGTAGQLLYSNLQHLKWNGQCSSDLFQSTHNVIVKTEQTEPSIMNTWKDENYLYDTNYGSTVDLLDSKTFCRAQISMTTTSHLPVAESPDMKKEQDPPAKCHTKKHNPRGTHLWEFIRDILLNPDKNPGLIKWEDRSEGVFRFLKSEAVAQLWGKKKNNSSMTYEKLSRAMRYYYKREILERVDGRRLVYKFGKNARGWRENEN
In a few lines: as §1

Another assay concerns the target T5, FEV (Homo sapiens, UniProt Q99581 1-238).
T5 sequence: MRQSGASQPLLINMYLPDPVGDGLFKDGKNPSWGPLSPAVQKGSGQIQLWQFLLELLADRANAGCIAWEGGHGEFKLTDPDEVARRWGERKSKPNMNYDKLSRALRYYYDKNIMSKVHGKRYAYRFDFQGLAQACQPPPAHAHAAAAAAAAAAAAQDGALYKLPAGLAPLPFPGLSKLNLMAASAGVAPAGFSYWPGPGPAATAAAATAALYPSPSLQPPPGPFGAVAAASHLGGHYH
In a few lines:
as §1

The target in the next assay is ETV5 (Homo sapiens, UniProt P41161 1-510). In a few lines:
as §1

The next assay addresses ELF4 (Homo sapiens, UniProt Q99607 1-663). In a few lines: as §1
The next assay deals with T6, ETV2 (Homo sapiens, UniProt O00321 1-342).
T6 sequence: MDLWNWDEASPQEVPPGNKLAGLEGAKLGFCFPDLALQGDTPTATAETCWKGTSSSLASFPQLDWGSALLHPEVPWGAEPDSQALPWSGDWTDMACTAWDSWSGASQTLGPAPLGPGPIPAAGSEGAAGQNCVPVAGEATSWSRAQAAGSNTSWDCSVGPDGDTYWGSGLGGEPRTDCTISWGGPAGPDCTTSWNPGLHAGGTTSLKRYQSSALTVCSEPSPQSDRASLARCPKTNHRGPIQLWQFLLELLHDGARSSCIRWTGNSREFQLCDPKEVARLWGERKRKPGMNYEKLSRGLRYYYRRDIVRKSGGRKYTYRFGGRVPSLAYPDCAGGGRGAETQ
In short, it runs like this: as §1

Another assay concerns the target T7, ELF3 (Homo sapiens, UniProt P78545 1-371).
T7 sequence: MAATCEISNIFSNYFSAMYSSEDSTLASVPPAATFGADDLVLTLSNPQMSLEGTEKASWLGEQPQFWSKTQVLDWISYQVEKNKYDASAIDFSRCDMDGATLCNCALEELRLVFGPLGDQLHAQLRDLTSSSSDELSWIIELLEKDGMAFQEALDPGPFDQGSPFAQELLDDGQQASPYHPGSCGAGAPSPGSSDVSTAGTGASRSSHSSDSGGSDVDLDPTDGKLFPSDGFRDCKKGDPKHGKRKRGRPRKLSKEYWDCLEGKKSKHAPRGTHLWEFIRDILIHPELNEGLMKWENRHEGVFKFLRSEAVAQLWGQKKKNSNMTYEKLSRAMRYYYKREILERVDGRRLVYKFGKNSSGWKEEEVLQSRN
In a few lines:
as §1

A further assay has as its target ETV1 (Homo sapiens, UniProt P50549 1-477). In a few lines: as §1
The target in a further assay is T8, ETV3L (Homo sapiens, UniProt Q6ZN32 1-361).
T8 sequence: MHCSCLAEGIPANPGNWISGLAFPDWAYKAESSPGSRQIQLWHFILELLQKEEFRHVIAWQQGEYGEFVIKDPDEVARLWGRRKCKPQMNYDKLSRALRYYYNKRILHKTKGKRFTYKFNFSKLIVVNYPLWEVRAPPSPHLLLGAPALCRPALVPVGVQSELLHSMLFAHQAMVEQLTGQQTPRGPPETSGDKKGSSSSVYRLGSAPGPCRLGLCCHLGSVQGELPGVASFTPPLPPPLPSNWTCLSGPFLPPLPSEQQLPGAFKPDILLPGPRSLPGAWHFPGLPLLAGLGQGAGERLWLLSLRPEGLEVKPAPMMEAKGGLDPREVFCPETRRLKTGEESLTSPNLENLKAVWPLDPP
In a few lines:
as §1

The target in another assay is T9, ETV7 (Homo sapiens, UniProt Q9Y603 1-341).
T9 sequence: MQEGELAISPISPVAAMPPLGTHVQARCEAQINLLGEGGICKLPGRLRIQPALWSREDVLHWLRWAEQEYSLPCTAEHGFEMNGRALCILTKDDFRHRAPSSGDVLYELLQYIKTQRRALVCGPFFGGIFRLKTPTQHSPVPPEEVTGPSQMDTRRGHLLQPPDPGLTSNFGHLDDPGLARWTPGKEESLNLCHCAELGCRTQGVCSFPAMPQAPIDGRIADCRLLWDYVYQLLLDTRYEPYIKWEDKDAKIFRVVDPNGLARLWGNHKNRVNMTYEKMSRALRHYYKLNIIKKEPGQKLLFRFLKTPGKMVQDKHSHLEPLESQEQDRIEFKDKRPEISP
In a few lines: as §1

The next assay concerns the target T10, ETV3 (Homo sapiens, UniProt P41162-2 1-143).
T10 sequence: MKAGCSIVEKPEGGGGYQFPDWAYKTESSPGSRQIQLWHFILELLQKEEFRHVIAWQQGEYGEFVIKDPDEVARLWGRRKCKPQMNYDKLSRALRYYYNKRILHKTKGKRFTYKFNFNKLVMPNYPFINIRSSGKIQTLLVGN
In a few lines: as §1

The target in another assay is ETV6 (Homo sapiens, UniProt P41212 1-452). In short, it runs like this: as §1
A further assay concerns the target SPI1 (Homo sapiens, UniProt P17947 1-270). In short, it runs like this:
as §1

A further assay deals with SPIB (Homo sapiens, UniProt Q01892 1-262). In short, it runs like this:
as §1

A further assay addresses T11, ERF (Homo sapiens, UniProt P50548 1-548).
T11 sequence: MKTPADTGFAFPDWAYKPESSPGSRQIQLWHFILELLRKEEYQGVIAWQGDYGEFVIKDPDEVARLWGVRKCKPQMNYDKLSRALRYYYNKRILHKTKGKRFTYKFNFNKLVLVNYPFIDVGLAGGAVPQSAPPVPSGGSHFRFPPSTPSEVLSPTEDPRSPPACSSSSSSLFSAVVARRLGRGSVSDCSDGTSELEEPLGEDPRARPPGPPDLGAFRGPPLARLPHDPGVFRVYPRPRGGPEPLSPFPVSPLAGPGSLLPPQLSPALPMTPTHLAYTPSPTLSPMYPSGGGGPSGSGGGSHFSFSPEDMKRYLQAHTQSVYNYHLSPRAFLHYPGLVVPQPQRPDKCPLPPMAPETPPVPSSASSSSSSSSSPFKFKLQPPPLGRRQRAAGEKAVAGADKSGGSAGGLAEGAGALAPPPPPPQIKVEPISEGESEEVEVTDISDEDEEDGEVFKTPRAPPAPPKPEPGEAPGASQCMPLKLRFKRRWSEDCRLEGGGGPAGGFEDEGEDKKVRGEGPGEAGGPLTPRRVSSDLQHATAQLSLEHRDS
In short, it runs like this: as §1

Chain of ETV5 (P41161 whole entry): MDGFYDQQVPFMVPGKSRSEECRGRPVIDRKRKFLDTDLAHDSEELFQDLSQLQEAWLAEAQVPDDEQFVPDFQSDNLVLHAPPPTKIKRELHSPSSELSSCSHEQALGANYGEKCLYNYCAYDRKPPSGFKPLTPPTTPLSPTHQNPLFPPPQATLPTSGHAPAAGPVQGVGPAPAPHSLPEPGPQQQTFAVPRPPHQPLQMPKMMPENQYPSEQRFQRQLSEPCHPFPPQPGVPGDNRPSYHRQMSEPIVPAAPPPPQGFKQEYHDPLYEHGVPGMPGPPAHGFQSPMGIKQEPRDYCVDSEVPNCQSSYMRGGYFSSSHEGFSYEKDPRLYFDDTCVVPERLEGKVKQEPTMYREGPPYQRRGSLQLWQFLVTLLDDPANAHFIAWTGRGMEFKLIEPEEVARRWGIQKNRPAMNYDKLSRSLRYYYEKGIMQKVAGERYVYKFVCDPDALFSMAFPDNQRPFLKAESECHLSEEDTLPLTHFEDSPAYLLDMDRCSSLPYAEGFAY
Chain of ELF1 (P32519 whole entry): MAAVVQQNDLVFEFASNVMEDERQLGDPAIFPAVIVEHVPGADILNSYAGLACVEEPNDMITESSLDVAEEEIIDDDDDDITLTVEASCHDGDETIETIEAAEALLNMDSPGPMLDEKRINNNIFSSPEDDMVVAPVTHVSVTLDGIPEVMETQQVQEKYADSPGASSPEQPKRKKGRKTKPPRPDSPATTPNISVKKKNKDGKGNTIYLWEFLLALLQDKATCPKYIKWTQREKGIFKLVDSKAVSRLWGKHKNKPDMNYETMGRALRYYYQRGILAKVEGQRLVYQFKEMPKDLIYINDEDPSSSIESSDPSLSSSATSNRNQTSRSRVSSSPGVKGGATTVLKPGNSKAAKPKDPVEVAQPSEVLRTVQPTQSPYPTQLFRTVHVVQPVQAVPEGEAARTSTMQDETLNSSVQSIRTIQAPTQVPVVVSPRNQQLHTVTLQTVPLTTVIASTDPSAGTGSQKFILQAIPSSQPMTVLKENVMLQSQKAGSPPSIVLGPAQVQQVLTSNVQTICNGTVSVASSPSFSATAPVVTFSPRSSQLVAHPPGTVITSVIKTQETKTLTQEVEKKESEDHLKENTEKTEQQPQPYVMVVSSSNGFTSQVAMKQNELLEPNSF
Chain of ETV1 (P50549 whole entry): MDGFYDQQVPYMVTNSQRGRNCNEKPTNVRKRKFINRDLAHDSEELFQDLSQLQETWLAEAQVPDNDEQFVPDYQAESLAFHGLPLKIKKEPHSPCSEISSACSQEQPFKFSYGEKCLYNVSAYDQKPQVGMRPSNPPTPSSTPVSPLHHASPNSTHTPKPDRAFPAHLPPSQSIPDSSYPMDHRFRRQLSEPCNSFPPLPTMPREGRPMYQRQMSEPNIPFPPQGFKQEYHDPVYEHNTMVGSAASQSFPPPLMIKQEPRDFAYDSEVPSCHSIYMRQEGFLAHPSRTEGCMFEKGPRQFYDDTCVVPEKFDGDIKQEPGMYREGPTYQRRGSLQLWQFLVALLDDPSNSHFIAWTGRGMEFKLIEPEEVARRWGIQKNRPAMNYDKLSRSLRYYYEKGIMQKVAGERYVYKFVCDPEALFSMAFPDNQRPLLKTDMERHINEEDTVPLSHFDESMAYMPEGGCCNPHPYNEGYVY
Chain of ELF4 (Q99607 whole entry): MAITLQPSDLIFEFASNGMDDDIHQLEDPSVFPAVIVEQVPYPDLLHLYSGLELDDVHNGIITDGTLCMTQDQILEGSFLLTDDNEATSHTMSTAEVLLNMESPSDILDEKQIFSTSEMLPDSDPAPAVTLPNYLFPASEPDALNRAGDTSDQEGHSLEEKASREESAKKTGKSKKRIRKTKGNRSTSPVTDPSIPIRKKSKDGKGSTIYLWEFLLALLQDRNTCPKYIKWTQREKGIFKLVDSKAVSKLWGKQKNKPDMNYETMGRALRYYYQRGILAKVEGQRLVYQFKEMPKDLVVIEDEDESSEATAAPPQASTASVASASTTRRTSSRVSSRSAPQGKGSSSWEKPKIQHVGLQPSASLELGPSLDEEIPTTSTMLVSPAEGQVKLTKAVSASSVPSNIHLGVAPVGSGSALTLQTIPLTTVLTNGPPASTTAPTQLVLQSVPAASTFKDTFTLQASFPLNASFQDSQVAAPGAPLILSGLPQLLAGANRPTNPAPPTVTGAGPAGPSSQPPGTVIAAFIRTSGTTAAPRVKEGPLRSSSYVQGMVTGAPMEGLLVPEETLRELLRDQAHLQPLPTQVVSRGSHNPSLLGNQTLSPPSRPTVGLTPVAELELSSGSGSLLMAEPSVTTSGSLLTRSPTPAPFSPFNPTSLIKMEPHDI
Chain of ETV6 (P41212 whole entry): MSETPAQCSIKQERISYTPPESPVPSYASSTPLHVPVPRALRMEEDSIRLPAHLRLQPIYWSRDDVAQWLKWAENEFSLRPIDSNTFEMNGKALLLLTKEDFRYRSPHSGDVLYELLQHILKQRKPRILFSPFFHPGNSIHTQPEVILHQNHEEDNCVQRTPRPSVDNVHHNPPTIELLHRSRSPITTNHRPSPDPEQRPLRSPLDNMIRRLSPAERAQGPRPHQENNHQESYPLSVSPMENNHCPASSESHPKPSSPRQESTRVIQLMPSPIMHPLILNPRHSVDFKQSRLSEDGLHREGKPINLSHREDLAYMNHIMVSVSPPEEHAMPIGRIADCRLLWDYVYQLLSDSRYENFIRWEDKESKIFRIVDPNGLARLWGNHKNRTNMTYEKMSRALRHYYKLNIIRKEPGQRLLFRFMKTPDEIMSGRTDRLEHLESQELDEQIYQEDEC
Chain of SPIB (Q01892 whole entry): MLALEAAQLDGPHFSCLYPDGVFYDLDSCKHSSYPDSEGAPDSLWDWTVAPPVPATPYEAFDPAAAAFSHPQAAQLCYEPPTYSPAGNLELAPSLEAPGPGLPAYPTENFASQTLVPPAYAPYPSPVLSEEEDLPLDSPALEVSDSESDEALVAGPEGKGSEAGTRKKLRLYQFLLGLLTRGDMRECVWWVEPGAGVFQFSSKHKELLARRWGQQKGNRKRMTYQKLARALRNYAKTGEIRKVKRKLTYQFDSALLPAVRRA

CGCCGG: the binding signal in the assay with ELK1 is 1.21 fold enrichment (6-mer frequency, TF over GST control); with GABPA it was 1.14 fold enrichment (6-mer frequency, TF over GST control); with ERG, 1.19 fold enrichment (6-mer frequency, TF over GST control); in the assay with ELF1, 1.03 fold enrichment (6-mer frequency, TF over GST control); with EHF it was 1.19 fold enrichment (6-mer frequency, TF over GST control); with FEV, 1.4 fold enrichment (6-mer frequency, TF over GST control). Besides, the binding signal was 1.15 fold enrichment (6-mer frequency, TF over GST control) with ETV5; 1.02 fold enrichment (6-mer frequency, TF over GST control) with ELF4; 1.06 fold enrichment (6-mer frequency, TF over GST control) in the assay with ETV2; 1.13 fold enrichment (6-mer frequency, TF over GST control) in the assay with ELF3; 1.02 fold enrichment (6-mer frequency, TF over GST control) with ETV1; 1.06 fold enrichment (6-mer frequency, TF over GST control) with ETV3L. For the same sequence, the binding signal with ETV7 was 1.08 fold enrichment (6-mer frequency, TF over GST control); with ETV3, 1.1 fold enrichment (6-mer frequency, TF over GST control); with ETV6, 1.05 fold enrichment (6-mer frequency, TF over GST control).

As for CAATGG, the binding signal with ELK1 is 1.03 fold enrichment (6-mer frequency, TF over GST control); with GABPA, 1.09 fold enrichment (6-mer frequency, TF over GST control); with ELF1, 1.03 fold enrichment (6-mer frequency, TF over GST control); in the assay with SPI1 it was 1.04 fold enrichment (6-mer frequency, TF over GST control); with SPIB, 1.03 fold enrichment (6-mer frequency, TF over GST control); with FEV, 1.04 fold enrichment (6-mer frequency, TF over GST control). Moreover, the binding signal with ETV5 was 1.03 fold enrichment (6-mer frequency, TF over GST control); with ELF4, 1.02 fold enrichment (6-mer frequency, TF over GST control); in the assay with ETV1, 1.1 fold enrichment (6-mer frequency, TF over GST control); with ERF, 1.03 fold enrichment (6-mer frequency, TF over GST control); with ETV7 it was 1.12 fold enrichment (6-mer frequency, TF over GST control); with ETV3, 1.03 fold enrichment (6-mer frequency, TF over GST control). Also, the binding signal with ETV6 is 1.04 fold enrichment (6-mer frequency, TF over GST control).
